# PAFAH1B3 FP inh: blocks human PAF acetylhydrolase 1B catalytic subunit 3 | Q15102 | recombinant PAFAH1B3, FP-rhodamine probe, fluorescence polarization | inhibition, % at 3.39 µM | actives 0.28% (n = 340,000) | AID 492972;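 active = inhibition above the screen-wide average of all tested compounds plus 3 SD, cut at about 25% in these data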;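 note: 0% = enzyme with DMSO only and 100% = wells lacking PAFAH1B3 protein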
# DSG3 Ab inh: inhibitors of pemphigus antibody binding to human desmoglein-3; DSG3-coupled beads, scFv-anti-DSG3-GFP binding, flow cytometry; stronger effect = lower value; binding (percent of control), % at 10 µM; actives 0.48% (n = 310,000); P32926;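 active = binding more than 3 SD below its plate's average and above zero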;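 note: hits lower antibody fragment binding to DSG3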
# pPAFAH FP inh: pPAFAH (human) enzyme inhibition | recombinant pPAFAH, FP-rhodamine probe fluorescence polarization | actives 1.5% (n = 330,000) | Q13093 | inhibition, % at 3.39 µM;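 active = inhibition above the mean inhibition across the screen plus 3 SD, cut at about 25% in these data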;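 note: inhibitors block binding of the rhodamine activity-based probe so polarization drops; 0% = enzyme with DMSO and 100% = wells lacking pPAFAH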
# Target sequence (Q13093 whole entry, looked up): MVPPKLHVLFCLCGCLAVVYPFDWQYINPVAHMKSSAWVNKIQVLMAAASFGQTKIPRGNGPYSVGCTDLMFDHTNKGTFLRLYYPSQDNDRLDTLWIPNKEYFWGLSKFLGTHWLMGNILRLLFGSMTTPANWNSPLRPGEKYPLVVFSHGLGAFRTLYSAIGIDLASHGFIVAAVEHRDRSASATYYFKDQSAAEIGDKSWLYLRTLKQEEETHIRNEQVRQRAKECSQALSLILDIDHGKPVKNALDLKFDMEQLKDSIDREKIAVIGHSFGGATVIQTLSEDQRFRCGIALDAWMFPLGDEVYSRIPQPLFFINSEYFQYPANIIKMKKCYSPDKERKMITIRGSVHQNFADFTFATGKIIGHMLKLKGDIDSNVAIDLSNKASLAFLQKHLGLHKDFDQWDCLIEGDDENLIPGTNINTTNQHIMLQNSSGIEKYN
# PAFAH2 inh: PAFAH2 (human) inhibition | AID 492956 | inhibition, % at 3.39 µM | actives 0.99% (n = 340,000) | recombinant PAFAH2, FP-rhodamine activity probe, fluorescence polarization | Q99487;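 active = inhibition above the mean over all tested compounds plus 3 SD, cut at about 30% in these data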;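 note: inhibitors block probe labeling of enzyme so polarization drops; 0% = enzyme with DMSO and 100% = wells lacking PAFAH2 protein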
# PAFAH1B2 FP inh: PAFAH1B2 (human) inhibition; actives 1.2% (n = 340,000); inhibition, % at 3.39 µM; P68402; recombinant PAFAH1B2, FP-rhodamine activity probe, fluorescence polarization;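 active = inhibition above the mean of all tested compounds plus 3 SD, cut at about 24% in these data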;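 note: 0% = enzyme with DMSO and 100% = wells lacking PAFAH1B2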
# PfM18AAP inh: blocks P. falciparum M18 aspartyl aminopeptidase; AID 1822; recombinant PfM18AAP, H-Glu-NHMec fluorogenic cleavage; actives 1.2% (n = 290,000); inhibition, % at 7.35 µM;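 active = inhibition above the campaign mean inhibition over all tested compounds plus 3 SD, cut at about 28% in these data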;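 note: 0% = plate median of test compound wells and 100% = 2 mM ZnCl2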
# pPAFAH FP conf: pPAFAH (human) inhibition, confirmed | shares compounds with pPAFAH FP inh | AID 463230 | recombinant pPAFAH, FP-Rh probe fluorescence polarization | inhibition, % at 3.39 µM | actives 72% (n = 2,300);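 active = mean inhibition of the triplicate above the hit cutoff set for the earlier primary screen, cut at about 25% in these data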;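 note: 0% = enzyme with DMSO and 100% = wells lacking pPAFAH enzyme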
# PAFAH2 confirm: confirmation of human PAFAH2 inhibitors | shares compounds with PAFAH2 inh | recombinant PAFAH2, FP-rhodamine activity probe, fluorescence polarization | inhibition, % at 3.39 µM | actives 65% (n = 2,300) | AID 493030;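 active = mean inhibition over three repeats above a set limit taken from the earlier primary screen, cut at about 30% in these data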;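 note: inhibitor blocks binding of rhodamine activity probe so polarization falls; 0% = enzyme with DMSO and 100% = wells lacking PAFAH2 protein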
# * marks the source's active call; other numbers are inactive results; . = no result shown; ! = repeats disagree. Hits are enriched below; roughly 3.8% of the tested compounds scored in any of these assays.
SMILES,PAFAH1B3 FP inh,DSG3 Ab inh,pPAFAH FP inh,PAFAH2 inh,PAFAH1B2 FP inh,PfM18AAP inh,pPAFAH FP conf,others
CCOc1c(P(=S)(N(C)C)N(C)C)c(C)nn1-c1ccccc1,-4,113,-11,2,-1,0,.,
COc1ccc(OC(=O)N(C)C[C@H]2OCc3cnnn3CCCC(=O)N([C@H](C)CO)C[C@@H]2C)cc1,.,100,.,.,.,.,.,
O=C1NC(=O)N(c2ccccc2)C(=O)/C1=C\c1ccc([N+](=O)[O-])s1,.,103,56*,.,.,7,46*,
C[C@]12CCC3C(CC[C@H]4C[C@H](O)CC[C@]34C)C1C[C@@H](CCCCl)[C@@H]2O (stereo partly specified),.,.,2,.,.,.,.,
N/C(=N\N=C/c1ccc(-c2ccc(O)c(C(=O)O)c2)o1)N[N+](=O)[O-],30*,96,50*,12,11,31*,35*,
CN(C)[C@@H]1C(=O)C(C(N)=O)=C(O)[C@@]2(O)C(=O)C3=C(O)c4c(O)cccc4[C@@](C)(O)C3[C@H](O)C12 (stereo partly specified),26*!,74,64*,47*!,31*!,.,-3,
Cc1cc(/C=C2\C(=O)NC(=O)N(c3ccc(F)cc3)C2=O)c(C)n1-c1cccc(C(=O)O)c1,.,98,7,.,.,13,.,
c1coc(CN2Cc3ccccc3-n3nncc3C2)c1,.,101,.,.,.,.,.,
COc1cc2c(cc1OC)-c1c(OC)c(OC)c(OC)c3ccnc(c13)C2=O,.,.,38*,.,.,10,19,
CC1CCCC(NC(=O)COC(=O)Cc2ccccc2)C1C (stereo unspecified),-3,93,40*,25,5,3,39*,
O=S(=O)(c1ccc(O)cc1)c1ccc(O)cc1,8,105,3,-3,4,-4,.,
CC1(C)CC(=O)CC(C)(C)N1O,.,104,.,.,.,.,.,
Oc1ccccc1C1NCc2ccccc2-n2cccc21 (stereo unspecified),2,102,2,-4,10,3,.,
NC(=O)Nc1ccc(C(=O)OCC(=O)Nc2ccc(Cl)cc2C(=O)c2ccccc2)cc1,-4,134,3,70*,-1,4,.,PAFAH2 confirm=52*
O=C(N/N=C1/CN2CCC1CC2)c1cc2ccccc2cc1O,17,112,40*,10,8,5,9,
O=C(COC(=O)Cc1ccccc1)Nc1ncc(Cl)cc1Cl,4,.,35*,0,-2,-3,23,
CC(C)C1C(C#N)=C(N)Oc2c1c(=O)oc1ccccc21 (stereo unspecified),.,104,.,.,.,.,.,
CN1CCC(c2c[nH]c3ccccc23)C1 (stereo unspecified),8,90,44*,8,7,9,4,
Cn1cccc1/C=C1/C(=O)NC(=S)N(Cc2ccc(F)cc2)C1=O,3,70*,61*,44*,55*,-5,45*,
O=[N+]([O-])c1cccc(C2N3CCCN23)c1 (stereo unspecified),7,84,-2,-8,5,-6,.,
C=CCN1C(=O)NC(=O)C(Cc2ccc(OC)c(OC)c2)C1=O (stereo unspecified),7,.,8,4,2,15,.,
CC1CC(C)OP(=O)(OCCC#N)O1 (stereo unspecified),1,102,.,-4,5,.,.,
CCCCCCCCN=Cc1c(O)[nH]c(=O)[nH]c1=O,.,96,62*,.,.,4,1,
COc1ccc2c(c1O)C13CCN(C)C(C2)C1CCC(=O)C3 (stereo unspecified),.,105,1,.,.,.,.,
c1ccc2c(c1)CN(Cc1ccc3c(c1)OCO3)Cc1cnnn1-2,.,106,.,.,.,.,.,
SMILES,PAFAH1B3 FP inh,DSG3 Ab inh,pPAFAH FP inh,PAFAH2 inh,PAFAH1B2 FP inh,PfM18AAP inh,pPAFAH FP conf,others
CCCCN1C(=O)/C(=C/c2ccc(N(C)C)cc2)C(=O)N(Cc2ccco2)C1=O,-32,156,36*,-24,-13,-11,-1,
Cc1cc(C(=O)CS(=O)(=O)c2ccccc2)cc(C)c1OC(=O)N(C)C,6,104,38*,9,6,-12,4,
O=[N+]([O-])c1[nH]cnc1Br,4,.,.,4,3,.,.,
O=[N+]([O-])c1ccc(NCc2ccccc2)c2nonc12,.,.,47*,.,.,6,41*,
COC(=O)C1=C(c2ccc(OC(F)(F)F)cc2)C[C@@H]2CC[C@H]1N2C(=O)N1CCOCC1,-5,97,2,6,4,.,.,
O=C(N/N=C/C1C(=O)NC(=S)N(c2ccccc2)C1=O)c1cc(Br)c(O)c(Br)c1 (stereo unspecified),8,95,24,37*,20,6,.,PAFAH2 confirm=27
CC(C)(C)NC(=S)N1Cc2ccccc2-n2nncc2C1,.,103,.,.,.,.,.,
COc1ccc(OC)c(N2C(=O)NC(=O)/C(=C\c3ccc([N+](=O)[O-])s3)C2=O)c1,61*,99,64*,54*,47*,-5,69*,
O=c1[nH]c(=S)[nH]c(O)c1N=Nc1cc(S(=O)(=O)Nc2ccc(Cl)cc2)ccc1Cl,43*,.,49*,24,21,.,95*,
CCOc1ccc(N2C(=O)/C(=C/c3ccco3)C(=O)NC2=S)cc1,25,14*,16,94*,22,1,.,PAFAH2 confirm=63*
CC(C)c1ccc(-n2c(O)c(/C=N/NC(=O)c3ccccc3O)c(=O)[nH]c2=S)cc1,-13,87,47*,-18,-8,6,45*,
O=C1NC(=O)C(=Cc2coc3ccccc3c2=O)C(=O)N1,-3,100,-2,10,4,8,.,
CCOC(=O)CNC(=O)N1Cc2ccccc2-n2nncc2C1,.,104,.,.,.,.,.,
COc1ccc2c3c1OC1[C@H](O)CCC4[C@@H](C2)N(C)CC[C@]314 (stereo partly specified),5,101,35*,2,0,.,2,
c1ccc(C2(NC3=NCCO3)CCCCC2)cc1,.,104,.,.,.,.,.,
CCC(N)Cc1c[nH]c2ccccc12 (stereo unspecified),12,90,.,-10,5,-1,.,
CC(C)(O)C1C2OC(=O)C1C1(O)CC3OC34C(=O)OC2C14C (stereo unspecified),-2,99,.,-8,0,.,.,
O=P(Oc1ccccc1)(Oc1ccccc1)C(O)c1ccccc1 (stereo unspecified),4,106,3,30*,2,.,.,PAFAH2 confirm=16
